Results filed as inconclusive are left out. Where a call stands in place of a potency, no number is given. Activity calls are given as the source filed them. Calls follow the shape of the dose curve; as a rule, active = well fitted cell-killing curve with a large enough effect in the repeat runs; inconclusive = weak or mixed curves, or effect the other way; inactive = flat fitted curve, though single readings scatter.
Potency is read from the fitted curve at half-maximal effect.

The nature of the experiment: qHTS assay to identify small molecule agonists of the sonic hedgehog signaling (Shh) pathway - cell viability counter screen (AID 1259366). Also: nearly all actives have a fitted effect of over 50% in size. The note with it: NIH/3T3 Gli1-Luc viability, CellTiter-Fluor, 24 h; series mostly up to 92.4 µM. The source says:
National Center for Advancing Translational Sciences [NCATS]
NIH Chemical Genomics Center [NCGC]
U.S. Environmental Protection Agency [EPA]
National Institutes of Environmental Health Sciences [NIEHS]
National Toxicology Program [NTP]
U.S. Food and Drug Administration [FDA]
The sonic hedgehog (Shh) pathway is essential for normal embryonic development. Dysregulation of the Shh pathway can cause severe developmental defects in organs. Therefore chemicals that interfere with the pathway are potential developmental toxicants. A cell line designated 3T3Gli1-Luc (DMB/OARSA/CFSAN/FDA, Laurel, MD), a NIH/3T3 derived clone containing stably integrated Gli1-Luc reporter is used to detect chemical interference of the Shh pathway, by changes in the expression of the firefly Luc gene under the control of the Gli1 transcriptional response element. This cell line was used to screen Tox21 libraries for identifying and prioritizing the potential developmental toxicants that interfere Shh pathway. The cytotoxicity of the compounds was tested in parallel by measuring the cell viability using CellTiter-Fluor assay system (Promega, Madison, WI) in the same wells.
Tox21 Assay Protocol Summary:
3T3 Gli1-Luc cells were dispensed at 2,000 per well in 5uL of culture medium into white solid bottom 1536-well plates (Greiner Bio-One, Monroe, NC) using a Multidrop Combi (Thermo Scientific, Waltham, MA) dispenser. The assay plates were incubated at 37 C and 5% CO2 for 4hr, and then 23nL of compounds dissolved in DMSO and positive control were transferred using a Pintool station (Wako, San Diego, CA). The assay plates were incubated at 37C and 5% CO2 for 24hr. For viability read, after 23hr of compound treatment, 1uL of CellTiter-Fluor reagent (Promega Corporation, Madison, WI) was added to each well of the assay plates using Flying Reagent Dispenser (FRD, Aurora Discovery, San Diego, CA) and incubated the assay plates at 37C for 1hr. The fluorescence signal was quantified using a ViewLux plate reader (Perkin Elmer, Shelton, CT).
With `C=Cc1cccc(C)c1`, the Potency entry was “inactive”.
Same read-out and setting: the result for `COc1cc(C)ccc1O` reads “inactive”; that for `O=C(O)[C@H](O)[C@@H](O)[C@H](O[C@@H]1O[C@H](CO)[C@H](O)[C@H](O)[C@H]1O)[C@H](O)CO`, “inactive”.
As for `C[C@H]1NCc2cc(-c3ccc4c(=O)c(C(=O)O)cn(C5CC5)c4c3OC(F)F)ccc21`, the viability change, negative = cytotoxic is 2.18% [at 19 µM] (inactive).
Take `C=CCCC(=O)/C=C/C1C(C)=CCCC1(C)C` (stereo not given): the Potency entry was “inactive”.
With `Cc1ccc(N/N=c2\c(=O)cc/c(=N\Nc3ccc(S(=O)(=O)O)cc3)c2=O)c(C)c1`, the Potency was 30.6 µM (active).
Same read-out and setting: the result for `CCc1ccc(Br)cc1` reads “inactive”; that for `Cc1cc(-c2ccc(N=Nc3cc(S(=O)(=O)O)c4ccccc4c3N)c(C)c2)ccc1N=Nc1cc(S(=O)(=O)O)c2ccccc2c1N`, “inactive”; that for `O=C(O)Cc1ccccc1Nc1c(Cl)cccc1Cl`, “inactive”.
Turning to `Cc1ccc(O)c(O)c1`, the Potency was 21.1 µM (active).
In the case of `CCCCCCCCCCOC(=O)c1ccccc1C(=O)OCCCCCCCC`, the Potency entry is “inactive”.
With `O=C1NC(=O)[C@@H]2CC=CC[C@H]12`, the Potency result is “inactive”.
Consider `CC[C@H](C)COC(=O)/C=C/c1ccc(N=Cc2ccc(OC)cc2)cc1`, for which the Potency result was “inactive”.
Regarding `CCC(COC(=O)CCS)(COC(=O)CCS)COC(=O)CCS`, the Potency entry is “inactive”.
Take `CCCCOC(=O)CO`: the Potency result was “inactive”.
On the same count and under the same terms, then `CCN(CC)c1ccc2c(-c3ccc(S(=O)(=O)O)cc3S(=O)(=O)[O-])c3ccc(=[N+](CC)CC)cc-3oc2c1`, with 9.99 µM (active).
As for `C#C[C@]1(O)CC[C@H]2[C@@H]3[C@H](C)CC4=C(CCC(=O)C4)[C@H]3CC[C@@]21C`, the Potency entry was “inactive”.
For the compound `CCC(CC)C(C)CCOC(C)=O` (stereo not given), the Potency entry was “inactive”.
Turning to `CN(C)C(=O)COC(=O)Cc1ccc(OC(=O)c2ccc(N=C(N)N)cc2)cc1`, the Potency result was “inactive”.
Still for that read-out and setting: the result for `CC(C)(c1cc(Br)c(OCC(Br)CBr)c(Br)c1)c1cc(Br)c(OCC(Br)CBr)c(Br)c1` (stereo not given) reads “inactive”; that for `c1ccc(SSc2ccccc2)cc1`, “inactive”.
In the case of `CCO[Si](OCC)(OCC)OCC`, the Potency result was “inactive”.
In the case of `ClCCl`, the Potency entry is “inactive”.
Take `NC[C@H]1O[C@H](O[C@H]2[C@H](O[C@@H]3O[C@H](CO)[C@@H](O)[C@H]3O)C(O)[C@H](N)C[C@@H]2N)[C@H](N)[C@@H](O)[C@@H]1O` (stereo not given in full): the viability change, negative = cytotoxic was 2.25% [at 8.39 µM] (inactive).
Take `OC12N=C(c3ccccc3)SC1Cc1cc(Cl)ccc12` (stereo not given): the Potency result is “inactive”.
`O=C(O)O`: the viability change, negative = cytotoxic is 1.19% [at 8.39 µM] (inactive).
Consider `C=CC(C)(CCC=C(C)C)OC=O` (stereo not given), for which the Potency entry was “inactive”.
As to `COC(=O)C1=C(C)NC(C)=C(C(=O)OCCN2CCN(C(c3ccccc3)c3ccccc3)CC2)C1c1cccc([N+](=O)[O-])c1` (stereo not given), the Potency result was “inactive”.
As for `CCCC(=O)OCOC(=O)C1=C(C)NC(C)=C(C(=O)OC)C1c1cccc(Cl)c1Cl` (stereo not given), the Potency result was “inactive”.
`O=C(O)c1cc(-c2ccc(F)cc2F)ccc1O`: the Potency result was “inactive”.
Take `CC1(C)CCC[C@]2(C)[C@H]3CCO[C@]3(C)CC[C@@H]12`: the Potency result is “inactive”.
As to `CCOC(=O)NNc1ccc(N(CC)CC(C)O)nn1` (stereo not given), the Potency entry is “inactive”.
On the same count and under the same terms, then `CC(CO)Oc1ccccc1` (stereo not given), with “inactive”.
For `CN1CCN2c3ccccc3Cc3ccccc3C2C1` (stereo not given), the Potency result was “inactive”.
As for `O=C1C(c2[nH]c3ccc(S(=O)(=O)O)cc3c2O)=Nc2ccc(S(=O)(=O)O)cc21`, the Potency result was “inactive”.
In the case of `CC(C)(C)c1csc(-c2cc3cc(OCc4ccccc4CC(=O)O)ccc3o2)n1`, the Potency result is “inactive”.
On to `Nc1ccc(C(=O)O)c(O)c1`, for which the Potency result is “inactive”.
Same read-out and setting: then `c1ccsc1`, with “inactive”; and `O=C(O)c1cc(=O)c2ccccc2o1`, with “inactive”.
Consider `Cl[Si](Cl)(c1ccccc1)c1ccccc1`, for which the Potency result was “inactive”.
